Measurements from PubChem BioAssay (Tox21).
Values joined by “and” are separate entries in the source; they are usually repeats but may differ in a detail not shown here. Equal entries are not always repeated. Results filed as inconclusive are left out. A call without a number means that no potency is given here. Where a structure was tested more than once in an assay, its records may differ in their call. Active and inactive are the calls of the source. Unless noted, the call rests on the fitted dose curve; in most records, active means well fitted curve in the direction sought with a large enough effect in the repeat runs; inconclusive means weak or mixed curves; inactive means no such curve, though single readings can be large; an effect the other way counts as inactive or inconclusive.

Tests used:
[1] = molecular target: Thyrotropin-releasing hormone receptor (Homo sapiens) (UniProt P34981); test: qHTS assay to identify small molecule antagonists of the thyrotropin-releasing hormone receptor (TRHR) signaling pathway (AID 1346877; active means well fitted inhibition curve with a large enough effect in the repeat runs, not every such curve was filed as active; further: series mostly up to about 51 µM)
Method in brief: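 Antagonism is measured as suppression of the calcium response to 1 nM TRH in TRHR-HEK293 cells that have been dye-loaded for 2 h at 37 °C after overnight plating. Each compound is tested at 15 concentrations in triplicate.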

[2] = molecular target: Thyrotropin-releasing hormone receptor (Homo sapiens) (UniProt P34981); test: qHTS assay to identify small molecule agonists of the thyrotropin-releasing hormone receptor (TRHR) signaling pathway (AID 1346891; calls by dose curve;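 further: HEK293 cells expressing TRHR with calcium dye readout; series mostly up to about 58 µM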)
Method in brief: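 Cells: TRHR-Hek293, seeded and incubated 18 h. Dye loading: 2 h at 37 °C. Compound added from DMSO stock by pin tool. Read-out: kinetic calcium fluorescence over 3 min.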

[3] = Human pregnane X receptor (PXR) small molecule agonists, qHTS cell viability counter screen (AID 1346977); further: nearly all actives have a fitted effect of over 50% in size; further: potency means the concentration at half of the fitted maximal effect
Method in brief: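 Cytotoxicity counter screen run in the same wells as the PXR luciferase assay, using PXR-Luc HepG2 cells in charcoal-stripped serum medium. Viability: CellTiter-Fluor fluorescence after 24hr compound treatment.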

[4] = Caspase-3/7 induction in HepG2 cells by small molecules, qHTS assay (AID 1346978); further: nearly all actives have a fitted effect of over 15% in size; further: potency means the concentration at half of the fitted maximal effect
Method in brief: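 Wild-type HepG2 cells, 2,000/well, settled 5 hr at 37 C and 5% CO2, then compound-treated for 17 hr; caspase-3/7 activity read by luminescent Caspase-Glo 3/7 after 30 min at room temperature.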

[5] = Caspase-3/7 induction in CHO-K1 cells by small molecules, qHTS cell viability counter screen (AID 1346979); further: nearly all actives have a fitted effect of over 35% in size; further: potency means the concentration at half of the fitted maximal effect
Method in brief: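 Cytotoxicity counter screen run in parallel with the caspase-3/7 assay: CHO-K1 cells, 16hr compound treatment at 37C, then CellTiter-Fluor for 1hr before fluorescence reading.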

[6] = Caspase-3/7 induction in CHO-K1 cells by small molecules, qHTS assay (AID 1346980); further: nearly all actives have a fitted effect of over 15% in size; further: potency means the concentration at half of the fitted maximal effect
Method in brief: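 Wild-type CHO-K1 cells exposed to compounds for 17hr at 37 C, 5% CO2. Caspase-3/7 activity then measured by Caspase-Glo 3/7 luminescence after 30min at room temperature.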

[7] = molecular target: Progesterone receptor (Homo sapiens) (UniProt P06401); test: qHTS assay to identify small molecule agonists of the progesterone receptor (PR) signaling pathway (AID 1346784; calls by dose curve; further: nearly all actives have a fitted effect of over 30% in size)
Method in brief: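 Cells (PR-UAS-bla HEK 293T, GripTite) were plated in assay medium containing 2% charcoal-stripped FBS and incubated 6 hr. Test compounds in DMSO were added for 16 hr at 37C. FRET substrate was then loaded for 2 hr at room temperature before fluorescence reading.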

[8] = qHTS assay to identify small molecule agonists of the TGF-beta/Smad signaling pathway (AID 1346859; active means well fitted activation curve with a large enough effect in the signal ratio in the repeat runs, not every such curve was filed as active; the % refers to the signal ratio; further: series mostly up to about 77 µM)
Method in brief: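 Reporter line: HEK 293T with stably integrated SBE-controlled beta-lactamase. Compound exposure lasts 5 hr at 37 C and 5% CO2; substrate loading follows for 2 hr at room temperature, with emission read at 460 and 530 nm.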

[9] = molecular target: Cytochrome P450 2D6 (Homo sapiens) (UniProt P10635); test: Cytochrome P450 Family 2 Subfamily D Member 6 (CYP2D6) small molecule antagonists: luciferase reporter qHTS assay (AID 1671196); further: nearly all actives have a fitted effect of over 50% in size; further: potency means the concentration at half of the fitted maximal effect
Method in brief: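 Enzyme and proluciferin substrate were first combined with test chemical for 10 min at room temperature. Adding NADPH regeneration solution started a 1 h reaction, stopped with luciferin detection reagent and read by luminescence 20 min later.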

[10] = qHTS assay to identify small molecule antagonists of the progesterone receptor (PR) signaling pathway - cell viability counter screen (AID 1346798); further: nearly all actives have a fitted effect of over 50% in size; further: potency means the concentration at half of the fitted maximal effect
Method in brief: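 Counter screen for cytotoxicity: viability of PR-UAS-bla HEK293T cells was measured with CellTiter-Glo luminescence following 16 hr compound exposure in the presence of R5020.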

[11] = qHTS assay to identify small molecule agonists of the progesterone receptor (PR) signaling pathway - cell viability counter screen (AID 1346799; calls by dose curve; further: nearly all actives have a fitted effect of over 45% in size; further: potency means the concentration at half of the fitted maximal effect)
Method in brief: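 Cells (PR-UAS-bla HEK293T) are plated at 3,000/well in 2% charcoal-stripped FBS medium, rested 6 hr, dosed and incubated 16 hr at 37C. CellTiter-Glo is then added and luminescence measured after 30 min at room temperature.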

[12] = qHTS assay to identify small molecule antagonists of the TGF-beta/Smad signaling pathway - cell viability counter screen (AID 1346824); further: nearly all actives have a fitted effect of over 50% in size
Method in brief: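 SBE-bla HEK 293T cells, incubated overnight, then compound plus 0.25 ng/mL TGF-beta1 (stock added) for 5 hr at 37 C. Viability was read in the same wells by CellTiter-Glo luminescence after 30 min at room temperature.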

[13] = qHTS assay to identify small molecule agonists of the TGF-beta/Smad signaling pathway - cell viability counter screen (AID 1346829); further: top concentration of the series differs between compounds; nearly all actives have a fitted effect of over 45% in size
Method in brief: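 Tox21 qHTS format: SBE-bla HEK 293T cells treated with DMSO-dissolved compounds for 5 hr; CellTiter-Glo luminescence after 30 min at room temperature.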

[14] = Caspase-3/7 induction in HepG2 cells by small molecules, qHTS cell viability counter screen (AID 1346981); further: nearly all actives have a fitted effect of over 30% in size; further: potency means the concentration at half of the fitted maximal effect
Method in brief: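 Cell viability is measured as a cytotoxicity counter screen alongside the Caspase-Glo 3/7 readout in identical wells. Wild-type HepG2 cells are treated with test compounds for 16 hr at 37 C before CellTiter-Fluor addition and a 1-hr incubation.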

[15] = molecular target: Progesterone receptor (Homo sapiens) (UniProt P06401); test: qHTS assay to identify small molecule antagonists of the progesterone receptor (PR) signaling pathway (AID 1346795; active means well fitted inhibition curve with a large enough effect in the signal ratio in the repeat runs, not every such curve was filed as active; the % refers to the signal ratio; further: potency means the concentration at half of the fitted maximal effect)
Method in brief: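 Antagonist mode: compounds tested against 1 nM (final) promegestone stimulation in HEK293T cells expressing PR-UAS-bla reporter, 16 hr at 37C, 5% CO2; beta-lactamase activity detected via B/G FRET substrate after 2 hr at room temperature.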

[16] = molecular target: Nuclear receptor subfamily 1 group I member 2 (Homo sapiens) (UniProt O75469); test: Human pregnane X receptor (PXR) small molecule agonists, qHTS assay (AID 1346982); further: nearly all actives have a fitted effect of over 35% in size; further: potency means the concentration at half of the fitted maximal effect
Method in brief: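 Cells: HepG2 stably carrying PXR-Luc. Medium held 5% charcoal-stripped FBS. Compounds in DMSO added after 5 hr plating, incubated 24 hr, then luminescence quantified with ONE-Glo.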

[17] = molecular target: Nuclear receptor subfamily 1 group I member 2 (Homo sapiens) (UniProt O75469); test: CYP3A4 induction through human pregnane X receptor (PXR) by small molecules, qHTS assay (AID 1346984); further: nearly all actives have a fitted effect of over 40% in size
Method in brief: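 Quantitative HTS in DPX-2 cells, i.e. HepG2 transfected with PXR response element and CYP3A4-promoter luciferase. Compounds in DMSO incubated 24hr at 37C; then P450-Glo CYP3A4 substrate, 3uM final, 3hr; One-Glo luminescence.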

[18] = molecular target: Nuclear receptor subfamily 1 group I member 2 (Homo sapiens) (UniProt O75469); test: Human pregnane X receptor (PXR) activation by small molecules, qHTS assay (AID 1346985); further: nearly all actives have a fitted effect of over 40% in size
Method in brief: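 DPX-2 cells (HepG2 co-transfected with a PXR response element and a CYP3A4-promoter luciferase construct) were seeded at 2,000 per well, rested 5 hr at 37C, then exposed to DMSO-dissolved compounds for 24 hr. Activation was read as luciferase luminescence.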

[19] = molecular target: Cytochrome P450 2C19 (Homo sapiens) (UniProt P33261); test: Cytochrome P450 Family 2 Subfamily C Member 19 (CYP2C19) small molecule antagonists: luciferase reporter qHTS assay (AID 1671197); further: potency means the concentration at half of the fitted maximal effect; nearly all actives have a fitted effect of over 65% in size
Method in brief: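 Relative luminescence units recorded 20 min after the detection reagent stopped a 1 h, 37C CYP2C19 reaction on proluciferin substrate, which was started by NADPH regeneration following 10 min room-temperature compound preincubation; ketoconazole positive control.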

Sequence of Cytochrome P450 2C19 (Homo sapiens) (P33261 whole entry, looked up): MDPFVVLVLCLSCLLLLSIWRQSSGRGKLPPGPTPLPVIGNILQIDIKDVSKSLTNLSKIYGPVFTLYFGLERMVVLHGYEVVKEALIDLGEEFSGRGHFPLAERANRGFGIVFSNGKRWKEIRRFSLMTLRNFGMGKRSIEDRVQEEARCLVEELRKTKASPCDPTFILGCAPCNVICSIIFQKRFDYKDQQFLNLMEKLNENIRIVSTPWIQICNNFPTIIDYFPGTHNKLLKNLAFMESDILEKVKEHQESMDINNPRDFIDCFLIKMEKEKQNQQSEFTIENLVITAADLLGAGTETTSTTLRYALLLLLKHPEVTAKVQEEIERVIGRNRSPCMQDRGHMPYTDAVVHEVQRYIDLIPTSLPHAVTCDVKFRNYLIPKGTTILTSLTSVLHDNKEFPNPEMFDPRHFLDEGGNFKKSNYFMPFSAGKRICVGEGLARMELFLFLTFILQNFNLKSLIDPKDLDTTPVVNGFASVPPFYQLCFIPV
Sequence of Progesterone receptor (Homo sapiens) (P06401 whole entry, looked up): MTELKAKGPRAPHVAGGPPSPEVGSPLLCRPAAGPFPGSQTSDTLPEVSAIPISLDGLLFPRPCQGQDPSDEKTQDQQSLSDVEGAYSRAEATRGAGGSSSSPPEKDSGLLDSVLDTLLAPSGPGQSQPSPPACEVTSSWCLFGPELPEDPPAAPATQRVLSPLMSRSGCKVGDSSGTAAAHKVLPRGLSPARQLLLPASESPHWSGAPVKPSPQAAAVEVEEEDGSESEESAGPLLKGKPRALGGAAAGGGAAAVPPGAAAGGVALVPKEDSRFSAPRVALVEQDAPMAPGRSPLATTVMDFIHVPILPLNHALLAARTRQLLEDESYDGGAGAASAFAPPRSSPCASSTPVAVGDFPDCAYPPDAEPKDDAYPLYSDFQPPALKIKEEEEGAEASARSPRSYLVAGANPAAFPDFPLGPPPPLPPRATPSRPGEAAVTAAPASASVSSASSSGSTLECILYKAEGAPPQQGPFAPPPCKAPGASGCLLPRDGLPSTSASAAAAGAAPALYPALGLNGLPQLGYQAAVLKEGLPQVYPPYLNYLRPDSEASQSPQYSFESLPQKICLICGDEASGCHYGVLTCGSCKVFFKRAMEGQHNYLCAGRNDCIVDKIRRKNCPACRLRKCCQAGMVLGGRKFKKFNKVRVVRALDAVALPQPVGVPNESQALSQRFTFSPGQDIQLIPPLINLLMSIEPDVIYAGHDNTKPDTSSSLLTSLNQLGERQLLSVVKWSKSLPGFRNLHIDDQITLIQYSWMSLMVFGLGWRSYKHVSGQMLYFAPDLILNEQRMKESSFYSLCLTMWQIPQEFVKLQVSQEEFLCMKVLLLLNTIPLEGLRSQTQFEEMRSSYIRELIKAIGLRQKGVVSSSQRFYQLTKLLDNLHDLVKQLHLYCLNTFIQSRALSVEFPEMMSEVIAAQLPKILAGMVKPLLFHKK
Sequence of Thyrotropin-releasing hormone receptor (Homo sapiens) (P34981 whole entry, looked up): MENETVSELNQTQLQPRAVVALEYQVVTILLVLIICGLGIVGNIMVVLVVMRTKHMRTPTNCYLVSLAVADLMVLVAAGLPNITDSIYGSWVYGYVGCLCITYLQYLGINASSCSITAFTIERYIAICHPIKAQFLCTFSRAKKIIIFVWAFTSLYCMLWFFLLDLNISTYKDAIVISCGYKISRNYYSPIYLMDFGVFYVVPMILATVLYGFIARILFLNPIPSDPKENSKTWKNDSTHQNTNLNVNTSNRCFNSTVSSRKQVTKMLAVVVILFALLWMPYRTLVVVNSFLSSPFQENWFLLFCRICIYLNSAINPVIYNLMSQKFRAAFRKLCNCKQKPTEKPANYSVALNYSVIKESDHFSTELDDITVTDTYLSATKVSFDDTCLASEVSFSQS
Sequence of Nuclear receptor subfamily 1 group I member 2 (Homo sapiens) (O75469 whole entry, looked up): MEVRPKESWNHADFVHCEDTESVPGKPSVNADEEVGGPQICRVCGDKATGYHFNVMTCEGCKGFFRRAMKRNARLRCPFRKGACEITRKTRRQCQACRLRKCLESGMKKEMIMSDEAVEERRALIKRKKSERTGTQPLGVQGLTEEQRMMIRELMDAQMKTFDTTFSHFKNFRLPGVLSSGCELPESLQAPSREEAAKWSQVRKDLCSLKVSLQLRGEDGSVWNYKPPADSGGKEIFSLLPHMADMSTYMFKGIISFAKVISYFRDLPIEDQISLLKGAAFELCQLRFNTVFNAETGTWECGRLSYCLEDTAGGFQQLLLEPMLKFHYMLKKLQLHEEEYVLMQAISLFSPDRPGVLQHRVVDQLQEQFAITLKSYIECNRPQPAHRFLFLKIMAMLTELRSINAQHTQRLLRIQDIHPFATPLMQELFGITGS
Sequence of Cytochrome P450 2D6 (Homo sapiens) (P10635 whole entry, looked up): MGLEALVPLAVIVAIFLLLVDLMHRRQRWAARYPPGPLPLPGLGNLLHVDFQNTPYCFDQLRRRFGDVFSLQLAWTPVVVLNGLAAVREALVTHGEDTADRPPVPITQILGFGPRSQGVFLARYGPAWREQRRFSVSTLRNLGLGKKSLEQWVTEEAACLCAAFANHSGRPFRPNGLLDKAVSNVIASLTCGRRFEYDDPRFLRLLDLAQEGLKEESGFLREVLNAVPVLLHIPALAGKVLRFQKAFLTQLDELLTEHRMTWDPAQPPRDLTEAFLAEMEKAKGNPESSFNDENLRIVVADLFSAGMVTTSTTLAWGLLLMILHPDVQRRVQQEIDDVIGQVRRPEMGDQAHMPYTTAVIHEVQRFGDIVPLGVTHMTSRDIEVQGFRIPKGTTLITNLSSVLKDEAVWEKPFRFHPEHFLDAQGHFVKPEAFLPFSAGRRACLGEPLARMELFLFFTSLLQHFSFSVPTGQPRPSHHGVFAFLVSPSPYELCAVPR

| SMILES | Potency [1] | outcome [2] | Potency [3] | Potency [4] | Potency [5] | Potency [6] | Potency [7] | Potency [8] | Potency [9] | Potency [10] | Potency [11] | Potency [12] | Potency [13] | Potency [14] | Potency [15] | Potency [16] | Potency [17] | Potency [18] | Potency [19] |
| --- | --- | --- | --- | --- | --- | --- | --- | --- | --- | --- | --- | --- | --- | --- | --- | --- | --- | --- | --- |
| O=C1CCc2ccc(OCCCCN3CCN(c4cccc(Cl)c4Cl)CC3)cc2N1 | inactive | inactive | 16.8 µM (active) | inactive | 21.1 µM (active) | inactive |  |  |  |  |  |  |  |  |  |  |  |  |  |
| CN(C)[C@@H](CCOc1cccc2ccccc12)c1ccccc1 | inactive | inactive |  |  |  | inactive | inactive | inactive | 0.871 µM (active) |  |  |  |  |  |  |  |  |  |  |
| COc1cccc2c1C(=O)c1c(O)c3c(c(O)c1C2=O)C[C@@](O)(C(C)=O)C[C@@H]3O[C@H]1C[C@H](N)[C@H](O)[C@H](C)O1 | inactive | inactive | 1.09 µM (active) and 2.66 µM (active) | 1.38 µM (active) and 1.33 µM (active) | 21.8 µM (active) and 9.44 µM (active) | 4.89 µM (active) and 6.68 µM (active) |  |  |  | inactive | inactive | inactive | inactive | 30.8 µM (active) and 4.22 µM (active) |  |  |  |  |  |
| CCCCCCCCCCCCOCCOCCOCCOCCOCCOCCOCCOCCOCCO | inactive | inactive | 11.9 µM (active) |  |  | inactive |  | inactive | inactive |  |  |  | inactive | 29.8 µM (active) | 23.7 µM (active) | 7.5 µM (active) | inactive | inactive |  |
| Cc1cc(C(C)(C)C)c(O)c(C)c1Cn1c(=O)n(Cc2c(C)cc(C(C)(C)C)c(O)c2C)c(=O)n(Cc2c(C)cc(C(C)(C)C)c(O)c2C)c1=O | inactive | inactive | inactive | inactive | 27.3 µM (active) | inactive |  | inactive |  | inactive | inactive |  | inactive | inactive |  |  |  |  | 6.33 µM (active) |
| C=C(CC)C(=O)c1ccc(OCC(=O)O)c(Cl)c1Cl | inactive | inactive | 43 µM (active) | inactive | 68.1 µM (active) and inactive | inactive |  |  | 25 µM (active) and inactive | inactive | inactive | inactive | inactive | 30.4 µM (active) |  | inactive |  |  |  |
| O=C(c1ccc(O)c(O)c1)c1ccc(O)cc1O |  |  | 50.1 µM (active) |  |  | inactive |  |  | 3.55 µM (active) |  |  |  |  |  | 15.3 µM (active) | 54.4 µM (active) |  |  | 17.8 µM (active) |
| C[Si](Cl)(c1ccccc1)c1ccccc1 |  |  | inactive |  | inactive | inactive |  | inactive |  | inactive |  | inactive | inactive | inactive | 29.9 µM (active) | 59.6 µM (active) |  |  | 1.95 µM (active) |
| CC(=O)[C@H]1CC[C@H]2[C@@H]3CCC4=CC(=O)CC[C@]4(C)[C@H]3CC[C@]12C |  |  | inactive | inactive | 54.2 µM (active) and 48.6 µM (active) | inactive |  |  | 15.8 µM (active) and 39.9 µM (active) | 54.2 µM (active) | 60.8 µM (active) |  |  | inactive |  |  |  |  | 3.54 µM (active) and 3.99 µM (active) |
| CCN(CC)C(=O)c1cc(S(=O)(=O)Cc2ccccc2)c(N2CCC(c3ccccc3)CC2)cc1N(CC)CCN(C)C | inactive | inactive | 13.5 µM (active) |  |  | 24.1 µM (active) |  |  | 8.84 µM (active) | 19.1 µM (active) | 8.53 µM (active) |  |  | 17 µM (active) |  | 3.4 µM (active) |  |  |  |
